PMC7862700, “An all-to-all approach to the identification of sequence-specific readers for epigenetic DNA modifications on cytosine”

Tests used:
Test in all cases: DAPPL (digital affinity profiling via proximity ligation, sequencing); 10 mM Tris-HCl pH 7.5, 50 mM NaCl, 1 mM DTT, 4% glycerol, room temperature, 30 min; GST-TFs on glutathione beads, 16-mer random dsDNA library, 0.1% formaldehyde crosslink after washing; high values mean tight binding
FLI1 = target: T1, FLI1 (Homo sapiens, UniProt Q01543 1-452); conditions: protein: recombinant; tags: N-terminal GST; dsDNA, one strand shown
T1 sequence: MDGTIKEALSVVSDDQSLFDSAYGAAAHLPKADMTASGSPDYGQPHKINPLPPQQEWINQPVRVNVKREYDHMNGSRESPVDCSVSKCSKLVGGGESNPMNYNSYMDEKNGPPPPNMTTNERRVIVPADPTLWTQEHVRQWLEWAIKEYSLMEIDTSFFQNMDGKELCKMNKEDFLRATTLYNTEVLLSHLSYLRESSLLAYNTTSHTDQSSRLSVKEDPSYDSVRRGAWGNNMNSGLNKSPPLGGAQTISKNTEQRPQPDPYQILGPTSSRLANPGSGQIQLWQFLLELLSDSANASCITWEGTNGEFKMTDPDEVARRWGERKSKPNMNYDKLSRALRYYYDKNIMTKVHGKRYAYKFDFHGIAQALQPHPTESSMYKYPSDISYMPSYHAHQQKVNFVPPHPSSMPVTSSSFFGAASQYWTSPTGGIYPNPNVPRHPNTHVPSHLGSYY
Procedure, shortened: (§1)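 Human transcription factors were made in yeast as GST fusions, captured on glutathione beads and barcoded with DNA. With a tag-only sample included, the pool was incubated with 200 nmole of a random double-stranded 16-mer DNA library in Tris/NaCl/DTT/glycerol buffer at room temperature for 30 min, then crosslinked with 0.1% formaldehyde after washing, ligated by proximity, amplified and sequenced. For binding signal, each hexamer's read frequency for a factor is divided by its frequency for the tag-only sample.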

ELK1 = target: T2, ELK1 (Homo sapiens, UniProt P19419 1-428); conditions: protein: recombinant; tags: N-terminal GST; dsDNA, one strand shown
T2 sequence: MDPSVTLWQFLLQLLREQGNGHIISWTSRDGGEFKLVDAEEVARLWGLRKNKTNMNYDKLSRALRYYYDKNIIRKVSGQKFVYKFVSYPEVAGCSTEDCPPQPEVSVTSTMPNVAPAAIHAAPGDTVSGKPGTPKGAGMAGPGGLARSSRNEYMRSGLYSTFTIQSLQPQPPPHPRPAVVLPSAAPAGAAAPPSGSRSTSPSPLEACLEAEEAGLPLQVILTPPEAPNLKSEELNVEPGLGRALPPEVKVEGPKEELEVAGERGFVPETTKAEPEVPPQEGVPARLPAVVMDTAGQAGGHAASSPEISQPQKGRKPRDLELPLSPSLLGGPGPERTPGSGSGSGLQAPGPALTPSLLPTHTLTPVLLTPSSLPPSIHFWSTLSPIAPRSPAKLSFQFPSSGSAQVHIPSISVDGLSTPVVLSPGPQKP
Procedure, shortened: as §1

GABPA = target: T3, GABPA (Homo sapiens, UniProt Q06546 1-454); conditions: protein: recombinant; tags: N-terminal GST; dsDNA, one strand shown
T3 sequence: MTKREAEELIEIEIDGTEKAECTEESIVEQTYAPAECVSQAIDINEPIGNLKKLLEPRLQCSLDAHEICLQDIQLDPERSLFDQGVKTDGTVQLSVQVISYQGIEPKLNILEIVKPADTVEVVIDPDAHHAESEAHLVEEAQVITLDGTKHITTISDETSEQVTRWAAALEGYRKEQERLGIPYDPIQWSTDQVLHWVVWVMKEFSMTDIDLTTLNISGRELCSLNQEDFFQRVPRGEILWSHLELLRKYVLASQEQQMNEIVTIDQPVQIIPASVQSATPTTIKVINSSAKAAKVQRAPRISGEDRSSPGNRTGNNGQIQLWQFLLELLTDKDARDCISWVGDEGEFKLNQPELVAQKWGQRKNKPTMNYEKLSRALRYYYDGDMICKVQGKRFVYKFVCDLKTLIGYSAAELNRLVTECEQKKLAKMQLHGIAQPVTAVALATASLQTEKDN
Procedure, shortened: as §1

ERG = target: T4, ERG (Homo sapiens, UniProt P11308 1-479); conditions: protein: recombinant; tags: N-terminal GST; dsDNA, one strand shown
T4 sequence: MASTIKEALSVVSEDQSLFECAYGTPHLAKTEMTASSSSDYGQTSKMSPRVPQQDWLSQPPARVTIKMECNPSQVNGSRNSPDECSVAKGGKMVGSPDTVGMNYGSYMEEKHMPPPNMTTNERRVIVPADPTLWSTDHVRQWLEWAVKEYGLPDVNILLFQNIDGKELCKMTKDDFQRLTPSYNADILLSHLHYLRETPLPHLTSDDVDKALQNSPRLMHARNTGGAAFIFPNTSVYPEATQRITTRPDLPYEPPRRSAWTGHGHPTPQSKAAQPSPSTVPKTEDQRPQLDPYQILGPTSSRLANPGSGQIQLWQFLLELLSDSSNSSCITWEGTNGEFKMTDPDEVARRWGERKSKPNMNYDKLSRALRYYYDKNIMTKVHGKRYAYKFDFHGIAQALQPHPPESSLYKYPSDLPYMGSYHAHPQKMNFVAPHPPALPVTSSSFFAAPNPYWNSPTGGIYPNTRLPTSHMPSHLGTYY
Procedure, shortened: as §1

ELF1 = ELF1 (Homo sapiens, UniProt P32519 1-619); conditions: protein: recombinant; tags: N-terminal GST; dsDNA, one strand shown
Procedure, shortened: as §1

EHF = target: T5, EHF (Homo sapiens, UniProt Q9NZC4 1-300); conditions: protein: recombinant; tags: N-terminal GST; dsDNA, one strand shown
T5 sequence: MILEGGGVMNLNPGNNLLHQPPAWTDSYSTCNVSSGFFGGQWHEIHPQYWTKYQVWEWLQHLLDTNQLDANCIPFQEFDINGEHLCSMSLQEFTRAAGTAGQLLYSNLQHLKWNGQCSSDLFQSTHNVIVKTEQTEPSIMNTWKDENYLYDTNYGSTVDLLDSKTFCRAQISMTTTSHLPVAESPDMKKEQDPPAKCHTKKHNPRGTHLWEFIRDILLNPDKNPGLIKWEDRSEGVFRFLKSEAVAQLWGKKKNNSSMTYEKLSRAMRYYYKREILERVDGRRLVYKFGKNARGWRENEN
Procedure, shortened: as §1

SPI1 = SPI1 (Homo sapiens, UniProt P17947 1-270); conditions: protein: recombinant; tags: N-terminal GST; dsDNA, one strand shown
Procedure, shortened: as §1

SPIB = SPIB (Homo sapiens, UniProt Q01892 1-262); conditions: protein: recombinant; tags: N-terminal GST; dsDNA, one strand shown
Procedure, shortened: as §1

ELK3 = target: T6, ELK3 (Homo sapiens, UniProt P41970 1-407); conditions: protein: recombinant; tags: N-terminal GST; dsDNA, one strand shown
T6 sequence: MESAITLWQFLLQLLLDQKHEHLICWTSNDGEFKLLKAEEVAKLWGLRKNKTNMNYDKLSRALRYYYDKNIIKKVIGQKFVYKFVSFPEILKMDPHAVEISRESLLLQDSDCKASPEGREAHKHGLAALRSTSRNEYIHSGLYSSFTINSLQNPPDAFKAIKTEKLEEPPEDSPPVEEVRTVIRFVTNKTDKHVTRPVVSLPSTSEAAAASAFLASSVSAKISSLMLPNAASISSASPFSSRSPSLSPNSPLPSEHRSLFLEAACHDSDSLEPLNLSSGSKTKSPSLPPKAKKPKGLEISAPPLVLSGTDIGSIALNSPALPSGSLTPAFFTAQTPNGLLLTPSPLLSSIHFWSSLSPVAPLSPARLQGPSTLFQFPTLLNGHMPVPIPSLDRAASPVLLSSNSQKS
Procedure, shortened: as §1

FEV = target: T7, FEV (Homo sapiens, UniProt Q99581 1-238); conditions: protein: recombinant; tags: N-terminal GST; dsDNA, one strand shown
T7 sequence: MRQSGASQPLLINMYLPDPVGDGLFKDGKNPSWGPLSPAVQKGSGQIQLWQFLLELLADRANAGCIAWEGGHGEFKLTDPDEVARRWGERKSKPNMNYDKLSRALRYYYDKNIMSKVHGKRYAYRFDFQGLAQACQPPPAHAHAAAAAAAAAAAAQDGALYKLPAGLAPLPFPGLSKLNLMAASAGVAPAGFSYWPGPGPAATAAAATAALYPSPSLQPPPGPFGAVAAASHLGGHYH
Procedure, shortened: as §1

ETV5 = ETV5 (Homo sapiens, UniProt P41161 1-510); conditions: protein: recombinant; tags: N-terminal GST; dsDNA, one strand shown
Procedure, shortened: as §1

HSF1 = HSF1 (Homo sapiens, UniProt Q00613 1-529); conditions: protein: recombinant; tags: N-terminal GST; chain copies: 3; dsDNA, one strand shown
Procedure, shortened: as §1

SPIC = target: T8, SPIC (Homo sapiens, UniProt Q8N5J4 1-248); conditions: protein: recombinant; tags: N-terminal GST; dsDNA, one strand shown
T8 sequence: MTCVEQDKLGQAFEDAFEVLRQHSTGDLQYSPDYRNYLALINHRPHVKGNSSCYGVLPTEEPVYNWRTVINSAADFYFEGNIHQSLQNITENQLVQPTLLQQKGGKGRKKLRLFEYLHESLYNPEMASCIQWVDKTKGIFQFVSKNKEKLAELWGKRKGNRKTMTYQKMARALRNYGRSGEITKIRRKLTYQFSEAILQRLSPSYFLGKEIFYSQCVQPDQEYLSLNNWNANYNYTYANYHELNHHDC
Procedure, shortened: as §1

ELF4 = ELF4 (Homo sapiens, UniProt Q99607 1-663); conditions: protein: recombinant; tags: N-terminal GST; dsDNA, one strand shown
Procedure, shortened: as §1

ELK4 = target: T9, ELK4 (Homo sapiens, UniProt P28324-2 1-405); conditions: protein: recombinant; tags: N-terminal GST; dsDNA, one strand shown
T9 sequence: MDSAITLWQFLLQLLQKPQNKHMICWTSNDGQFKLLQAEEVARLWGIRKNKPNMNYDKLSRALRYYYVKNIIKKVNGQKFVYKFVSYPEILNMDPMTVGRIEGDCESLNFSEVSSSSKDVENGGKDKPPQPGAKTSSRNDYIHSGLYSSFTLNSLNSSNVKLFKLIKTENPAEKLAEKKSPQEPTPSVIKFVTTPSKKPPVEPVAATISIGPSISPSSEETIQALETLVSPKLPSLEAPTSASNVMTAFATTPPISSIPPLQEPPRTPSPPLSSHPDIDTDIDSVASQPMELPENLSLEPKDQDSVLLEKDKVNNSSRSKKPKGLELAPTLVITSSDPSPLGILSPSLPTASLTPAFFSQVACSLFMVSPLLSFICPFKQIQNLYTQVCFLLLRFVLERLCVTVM
Procedure, shortened: as §1

ETV2 = target: T10, ETV2 (Homo sapiens, UniProt O00321 1-342); conditions: protein: recombinant; tags: N-terminal GST; dsDNA, one strand shown
T10 sequence: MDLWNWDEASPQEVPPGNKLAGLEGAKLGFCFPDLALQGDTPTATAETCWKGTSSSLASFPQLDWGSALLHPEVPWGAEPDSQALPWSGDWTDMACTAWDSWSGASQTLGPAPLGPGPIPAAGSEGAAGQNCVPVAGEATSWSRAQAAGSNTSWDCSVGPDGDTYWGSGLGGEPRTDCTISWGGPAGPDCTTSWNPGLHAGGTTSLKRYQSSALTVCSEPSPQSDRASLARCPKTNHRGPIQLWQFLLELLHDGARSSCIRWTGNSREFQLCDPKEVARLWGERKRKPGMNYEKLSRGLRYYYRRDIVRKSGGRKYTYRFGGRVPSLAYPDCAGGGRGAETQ
Procedure, shortened: as §1

ELF3 = target: T11, ELF3 (Homo sapiens, UniProt P78545 1-371); conditions: protein: recombinant; tags: N-terminal GST; dsDNA, one strand shown
T11 sequence: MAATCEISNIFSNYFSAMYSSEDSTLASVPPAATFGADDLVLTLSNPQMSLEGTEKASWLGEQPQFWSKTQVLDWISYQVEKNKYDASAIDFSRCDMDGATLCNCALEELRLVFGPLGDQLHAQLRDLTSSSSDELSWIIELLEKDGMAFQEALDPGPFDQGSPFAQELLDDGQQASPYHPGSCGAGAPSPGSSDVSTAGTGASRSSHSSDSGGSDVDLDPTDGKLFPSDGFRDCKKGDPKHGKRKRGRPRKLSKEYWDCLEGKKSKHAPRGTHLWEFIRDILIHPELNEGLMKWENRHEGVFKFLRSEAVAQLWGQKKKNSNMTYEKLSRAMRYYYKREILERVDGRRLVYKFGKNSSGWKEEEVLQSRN
Procedure, shortened: as §1

CRX = CRX (Homo sapiens, UniProt O43186 1-299); conditions: protein: recombinant; tags: N-terminal GST; dsDNA, one strand shown
Procedure, shortened: as §1

ETV1 = ETV1 (Homo sapiens, UniProt P50549 1-477); conditions: protein: recombinant; tags: N-terminal GST; dsDNA, one strand shown
Procedure, shortened: as §1

ELF1, sequence (P32519 whole entry): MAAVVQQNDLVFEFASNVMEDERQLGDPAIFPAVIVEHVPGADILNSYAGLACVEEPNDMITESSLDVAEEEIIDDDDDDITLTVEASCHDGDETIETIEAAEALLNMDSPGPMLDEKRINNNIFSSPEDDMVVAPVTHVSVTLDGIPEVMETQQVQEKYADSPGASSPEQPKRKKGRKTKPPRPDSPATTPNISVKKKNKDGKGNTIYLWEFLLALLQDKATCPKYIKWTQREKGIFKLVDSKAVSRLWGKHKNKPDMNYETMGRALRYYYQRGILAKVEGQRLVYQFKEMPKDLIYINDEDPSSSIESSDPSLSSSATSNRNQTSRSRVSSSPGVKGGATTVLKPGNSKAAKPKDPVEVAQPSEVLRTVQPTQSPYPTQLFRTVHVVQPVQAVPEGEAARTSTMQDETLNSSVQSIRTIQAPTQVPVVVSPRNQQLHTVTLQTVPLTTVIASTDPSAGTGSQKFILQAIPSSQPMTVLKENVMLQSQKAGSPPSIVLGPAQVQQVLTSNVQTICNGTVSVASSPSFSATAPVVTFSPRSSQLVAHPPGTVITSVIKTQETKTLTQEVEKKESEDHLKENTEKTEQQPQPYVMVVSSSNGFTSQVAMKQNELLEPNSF
HSF1, sequence (Q00613 whole entry): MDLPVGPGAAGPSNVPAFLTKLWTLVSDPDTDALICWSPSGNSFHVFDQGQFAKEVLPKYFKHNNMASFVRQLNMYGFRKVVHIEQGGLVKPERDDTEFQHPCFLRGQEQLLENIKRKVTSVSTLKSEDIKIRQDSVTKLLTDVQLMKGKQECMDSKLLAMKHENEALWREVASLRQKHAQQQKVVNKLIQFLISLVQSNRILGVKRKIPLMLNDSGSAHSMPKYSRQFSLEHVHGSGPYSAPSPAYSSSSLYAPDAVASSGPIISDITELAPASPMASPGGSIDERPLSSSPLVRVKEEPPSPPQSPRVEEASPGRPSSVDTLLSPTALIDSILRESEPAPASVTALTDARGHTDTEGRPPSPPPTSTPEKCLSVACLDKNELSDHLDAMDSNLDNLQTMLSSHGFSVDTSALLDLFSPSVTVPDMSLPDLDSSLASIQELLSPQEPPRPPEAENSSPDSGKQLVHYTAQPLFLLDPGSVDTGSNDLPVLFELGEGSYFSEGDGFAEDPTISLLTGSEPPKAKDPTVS
ETV1, sequence (P50549 whole entry): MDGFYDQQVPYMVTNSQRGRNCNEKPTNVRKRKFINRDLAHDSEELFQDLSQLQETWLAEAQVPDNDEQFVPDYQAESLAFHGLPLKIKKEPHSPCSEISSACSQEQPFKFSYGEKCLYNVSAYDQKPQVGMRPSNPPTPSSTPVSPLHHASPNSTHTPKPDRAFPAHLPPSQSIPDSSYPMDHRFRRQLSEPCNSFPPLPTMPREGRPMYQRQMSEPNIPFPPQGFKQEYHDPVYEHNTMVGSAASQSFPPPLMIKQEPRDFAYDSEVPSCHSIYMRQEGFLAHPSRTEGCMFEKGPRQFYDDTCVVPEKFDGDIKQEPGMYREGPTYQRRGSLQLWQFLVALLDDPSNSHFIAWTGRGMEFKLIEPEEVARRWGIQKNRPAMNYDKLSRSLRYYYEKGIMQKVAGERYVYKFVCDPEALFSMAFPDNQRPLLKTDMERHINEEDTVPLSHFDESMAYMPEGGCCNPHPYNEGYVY
ELF4, sequence (Q99607 whole entry): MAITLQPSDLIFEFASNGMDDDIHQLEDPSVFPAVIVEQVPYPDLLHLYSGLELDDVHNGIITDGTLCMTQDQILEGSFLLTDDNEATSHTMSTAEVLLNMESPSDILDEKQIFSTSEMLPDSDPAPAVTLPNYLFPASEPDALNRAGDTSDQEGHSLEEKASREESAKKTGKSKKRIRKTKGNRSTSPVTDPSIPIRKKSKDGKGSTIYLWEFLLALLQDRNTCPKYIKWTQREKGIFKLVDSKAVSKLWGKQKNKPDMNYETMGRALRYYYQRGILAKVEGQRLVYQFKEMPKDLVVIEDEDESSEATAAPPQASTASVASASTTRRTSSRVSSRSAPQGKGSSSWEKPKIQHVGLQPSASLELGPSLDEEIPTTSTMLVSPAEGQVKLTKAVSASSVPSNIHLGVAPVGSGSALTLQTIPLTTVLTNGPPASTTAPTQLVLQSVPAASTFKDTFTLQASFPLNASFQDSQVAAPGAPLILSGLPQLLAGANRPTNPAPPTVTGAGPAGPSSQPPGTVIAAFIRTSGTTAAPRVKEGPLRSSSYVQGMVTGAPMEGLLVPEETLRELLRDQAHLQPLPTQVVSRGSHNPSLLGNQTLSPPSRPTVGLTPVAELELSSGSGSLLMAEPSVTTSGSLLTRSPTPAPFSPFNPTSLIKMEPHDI
ETV5, sequence (P41161 whole entry): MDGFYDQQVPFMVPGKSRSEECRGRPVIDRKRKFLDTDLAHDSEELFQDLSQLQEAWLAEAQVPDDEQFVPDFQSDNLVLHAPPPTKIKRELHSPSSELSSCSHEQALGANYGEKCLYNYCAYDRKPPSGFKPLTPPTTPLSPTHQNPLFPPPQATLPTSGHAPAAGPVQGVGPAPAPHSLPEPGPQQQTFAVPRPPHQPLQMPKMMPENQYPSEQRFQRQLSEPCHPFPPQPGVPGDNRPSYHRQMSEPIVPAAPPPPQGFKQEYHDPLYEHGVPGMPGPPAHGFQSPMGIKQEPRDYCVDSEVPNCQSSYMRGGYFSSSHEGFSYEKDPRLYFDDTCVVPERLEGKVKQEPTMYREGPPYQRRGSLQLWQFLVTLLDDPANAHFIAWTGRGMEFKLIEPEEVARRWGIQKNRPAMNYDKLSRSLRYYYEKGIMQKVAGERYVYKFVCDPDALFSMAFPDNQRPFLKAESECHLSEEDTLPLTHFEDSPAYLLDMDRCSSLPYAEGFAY
CRX, sequence (O43186 whole entry): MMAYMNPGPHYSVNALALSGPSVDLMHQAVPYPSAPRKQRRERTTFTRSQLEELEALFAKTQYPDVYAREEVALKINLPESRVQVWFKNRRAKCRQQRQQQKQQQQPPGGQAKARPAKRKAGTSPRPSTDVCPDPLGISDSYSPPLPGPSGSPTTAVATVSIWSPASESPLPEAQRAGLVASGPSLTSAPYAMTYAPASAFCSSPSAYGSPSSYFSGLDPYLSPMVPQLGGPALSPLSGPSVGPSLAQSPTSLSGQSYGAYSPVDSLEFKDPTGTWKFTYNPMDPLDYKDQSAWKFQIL
SPIB, sequence (Q01892 whole entry): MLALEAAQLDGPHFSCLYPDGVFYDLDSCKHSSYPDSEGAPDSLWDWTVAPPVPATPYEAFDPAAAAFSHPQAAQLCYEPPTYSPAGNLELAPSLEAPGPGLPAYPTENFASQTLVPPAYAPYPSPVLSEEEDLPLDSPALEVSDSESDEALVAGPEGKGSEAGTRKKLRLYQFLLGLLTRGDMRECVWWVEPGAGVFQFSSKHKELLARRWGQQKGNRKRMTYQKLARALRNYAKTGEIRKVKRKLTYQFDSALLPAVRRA

TAAGCT
binding signal (FLI1): 1.21 fold enrichment (6-mer frequency, TF over GST control) | binding signal (ELK1): 1.24 fold enrichment (6-mer frequency, TF over GST control) | binding signal (GABPA): 1.17 fold enrichment (6-mer frequency, TF over GST control) | binding signal (ERG): 1.18 fold enrichment (6-mer frequency, TF over GST control) | binding signal (ELF1): 1.15 fold enrichment (6-mer frequency, TF over GST control) | binding signal (EHF): 1.2 fold enrichment (6-mer frequency, TF over GST control) | binding signal (SPI1): 1.1 fold enrichment (6-mer frequency, TF over GST control) | binding signal (SPIB): 1.18 fold enrichment (6-mer frequency, TF over GST control) | binding signal (ELK3): 1.12 fold enrichment (6-mer frequency, TF over GST control) | binding signal (FEV): 1.08 fold enrichment (6-mer frequency, TF over GST control) | binding signal (ETV5): 1.16 fold enrichment (6-mer frequency, TF over GST control) | binding signal (HSF1): 1.91 fold enrichment (6-mer frequency, TF over GST control) | binding signal (SPIC): 1.24 fold enrichment (6-mer frequency, TF over GST control) | binding signal (ELF4): 1.18 fold enrichment (6-mer frequency, TF over GST control) | binding signal (ELK4): 1.21 fold enrichment (6-mer frequency, TF over GST control) | binding signal (ETV2): 1.19 fold enrichment (6-mer frequency, TF over GST control) | binding signal (ELF3): 1.32 fold enrichment (6-mer frequency, TF over GST control) | binding signal (CRX): 3.23 fold enrichment (6-mer frequency, TF over GST control) | binding signal (ETV1): 1.23 fold enrichment (6-mer frequency, TF over GST control)
